From the supplement of paper PMC6555819

What was measured:
Assay in all cases: PBM binding z-score (relative to random genomic background probes); higher = stronger binding; sequences stand for … in GC…GCGATTGACAGCGTAGAATGAAGG
[1] = tested on: PPARg:RXRa DBDmut IVT, anti-RXR (DBD mutation: RXRa K156A/R161A, NR concentration 270 nM, RXRa partner concentration 90 nM)
Summary of the method: (§1)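 Scanned fluorescence from custom Agilent 4×180K protein-binding microarrays was regression-normalized. Binding z-scores use random background probes as reference. Ligand-free nuclear receptor dimers were incubated on the arrays for 1 h and detected with antibodies against each partner (one per run).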

[2] = tested on: PPARg:RXRa IVT, anti-PPARg (NR concentration 270 nM, RXRa partner concentration 90 nM)
Summary of the method: as §1

[3] = tested on: PPARg DBDmut:RXRa IVT, anti-PPARg (DBD mutation: PPARg1 K132A/R137A, NR concentration 270 nM, RXRa partner concentration 90 nM)
Summary of the method: as §1

[4] = tested on: PPARg DBDmut IVT, anti-PPARg (DBD mutation: PPARg1 K132A/R137A, NR concentration 270 nM)
Summary of the method: as §1

[5] = tested on: PPARg homodimer (NR concentration 180 nM)
Summary of the method: as §1

[6] = tested on: PXR:RXRa (NR concentration 270 nM, RXRa partner concentration 90 nM)
Summary of the method: as §1

[7] = tested on: PXR homodimer (NR concentration 270 nM)
Summary of the method: as §1

[8] = tested on: RARa:RXR (NR concentration 270 nM, RXRa partner concentration 90 nM)
Summary of the method: as §1

[9] = tested on: RARa homodimer (NR concentration 270 nM)
Summary of the method: as §1

[10] = tested on: RARb:RXRa (NR concentration 270 nM, RXRa partner concentration 90 nM)
Summary of the method: as §1

[11] = tested on: RARb homodimer (NR concentration 270 nM)
Summary of the method: as §1

[12] = tested on: RARg:RXRa (NR concentration 270 nM, RXRa partner concentration 90 nM)
Summary of the method: as §1

[13] = tested on: RARg homodimer (NR concentration 270 nM)
Summary of the method: as §1

[14] = tested on: RXRa DBDmut IVT, anti-RXR (DBD mutation: RXRa K156A/R161A, NR concentration 90 nM)
Summary of the method: as §1

[15] = tested on: RXRa homodimer (NR concentration 180 nM)
Summary of the method: as §1

[16] = tested on: THRa:RXRa (NR concentration 90 nM, RXRa partner concentration 90 nM)
Summary of the method: as §1

[17] = tested on: THRa homodimer (NR concentration 90 nM)
Summary of the method: as §1

[18] = tested on: VDR:RXRa (NR concentration 270 nM, RXRa partner concentration 90 nM)
Summary of the method: as §1

[19] = tested on: VDR homodimer (NR concentration 270 nM)
Summary of the method: as §1

Row | Sequence | PBM binding z-score [1] | PBM binding z-score [2] | PBM binding z-score [3] | PBM binding z-score [4] | PBM binding z-score [5] | PBM binding z-score [6] | PBM binding z-score [7] | PBM binding z-score [8] | PBM binding z-score [9] | PBM binding z-score [10] | PBM binding z-score [11] | PBM binding z-score [12] | PBM binding z-score [13] | PBM binding z-score [14] | PBM binding z-score [15] | PBM binding z-score [16] | PBM binding z-score [17] | PBM binding z-score [18] | PBM binding z-score [19]
1 | ATCGAAAGGTCGAAGGGGAGTATACCCACCCGAA | -0.023 | 1.38 | 1.29 | 0.309 | 1.15 | 2.21 | 0.32 | 2.79 | 0.273 | 3.73 | 2.2 | 3.86 | 3.58 | 0.681 | 4.21 | 1.73 | -0.345 | 2.67 | 0.649
2 | AGTCACAGTTCAGGACGAGGTAACGTAAAGCACG | -0.095 | 0.996 | 0.513 | 0.376 | 0.443 | 1.13 | 0.45 | 1.52 | 0.51 | 2.08 | 1.66 | 2.48 | 1.95 | 1.31 | 1.28 | 3.34 | 1.84 | 1.12 | 0.905
3 | TGTCGGAGGACACGAAAGGTCAGAGCTCGACATC | -0.0424 | 1.74 | 0.729 | -0.228 | 2.53 | 4.04 | 0.82 | 4.12 | 1.52 | 4.31 | 4.55 | 4.97 | 5.76 | -0.334 | 4.22 | 3.78 | 1.3 | 3.34 | 1.38
4 | CGAACGAGGGCATGAGTTGATAGAAAATGCCGAT | 2.74 | 1.89 | -0.343 | -0.182 | 0.547 | 0.565 | 0.619 | 0.664 | 0.132 | 1.87 | 0.815 | 1.29 | 1.56 | 2.47 | 0.995 | 1.28 | -0.093 | 1.29 | 1.74
5 | CCTAGTTGGTCAGGAGGTCACACTCCGGATATGA | 2.49 | 3.68 | 0.158 | 0.204 | 4.17 | 4.23 | 1.2 | 4.82 | 1.53 | 3.72 | 4.21 | 4.74 | 4.43 | 1.03 | 5.04 | 3.4 | 2.46 | 3.82 | 2.5
6 | CCTTACGGGTCAGTCCAGGTTATAGCATCGGAGT | 1.7 | 2.05 | -0.331 | -0.72 | 1.36 | 4.25 | 0.276 | 2.69 | 0.405 | 3.31 | 2.69 | 3.23 | 3.53 | 0.751 | 2.55 | 4.66 | 0.627 | 2.9 | 1.12
7 | CCGACTGGGGCAAGGTAACCATAACGCACAGCCA | 2.79 | 2.75 | 0.115 | -0.601 | 0.0706 | -0.546 | -0.376 | 0.0797 | 0.0514 | 0.619 | 0.426 | 0.417 | 0.527 | -0.495 | 0.481 | 0.522 | 0.219 | -0.466 | -0.0983
8 | CTACCAAGGTGAACAAGGTCGTTGATTACTATTC | 2.26 | 2.58 | 0.576 | 0.29 | 0.831 | 2.96 | 1.95 | 2.45 | 0.346 | 2.16 | 2.1 | 1.73 | 1.67 | 1.41 | 1.91 | 3.2 | 1.81 | 5.95 | 2.28
